Laboratory results as given in PubChem BioAssay AID2107 (National Center for Advancing Translational Sciences (NCATS), 2009).
The campaign covered roughly 240,000 compounds. About 20 (0.008%) were called active. About 1% were inconclusive and are not listed. A selection follows. Unmarked numbers belong to inactive results. Calls come from the whole dose curve; as a rule, active = well fitted inhibition curve with a large enough effect; inconclusive = small, poorly fitted or top-dose-only effect, or effect the other way; inactive = flat fitted curve, though single readings scatter.
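Note: 0% = enzyme with vehicle and -100% = no enzyme basal signal.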

What follows are molecules tested against Alpha-galactosidase A (Homo sapiens) (UniProt P06280) (assay: qHTS Assay for Inhibitors and Activators of Human alpha-Galactosidase From Spleen Homogenate). Conditions: 4MU-alpha-Gal fluorescence, 40 min; series mostly up to 80 µM.
Sequence of Alpha-galactosidase A (Homo sapiens) (P06280 32-429 limits assumed): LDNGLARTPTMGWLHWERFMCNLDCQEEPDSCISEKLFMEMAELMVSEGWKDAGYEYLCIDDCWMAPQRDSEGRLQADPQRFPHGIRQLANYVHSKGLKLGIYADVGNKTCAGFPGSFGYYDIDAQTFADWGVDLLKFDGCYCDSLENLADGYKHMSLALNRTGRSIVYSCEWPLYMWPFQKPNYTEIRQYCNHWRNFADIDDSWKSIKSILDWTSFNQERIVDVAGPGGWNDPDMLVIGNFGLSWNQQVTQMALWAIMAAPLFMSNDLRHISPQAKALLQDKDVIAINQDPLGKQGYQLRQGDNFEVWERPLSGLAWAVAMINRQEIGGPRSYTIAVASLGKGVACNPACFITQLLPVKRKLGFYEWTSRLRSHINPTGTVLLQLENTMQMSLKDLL
Method in brief: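 Human spleen homogenate (1 ug) was the enzyme source, with 4-methylumbelliferyl-alpha-D-galactopyranoside (1 mM final) in pH 5.0 citrate buffer with 0.01% Tween-20. Compounds were titrated; after 40 min at 37C, NaOH/glycine stop, 4-MU fluorescence read; AC50 from Hill fits.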
For `CCOc1cc(-c2conc2N)cc(OCC)c1OCC`, the activity change, negative = inhibition was “inactive”. `CC1(OC(=O)c2ccc(Cl)nc2)C(=O)Cc2cc(-c3ccsc3)ncc2C1=O` (centres undefined) showed an activity change, negative = inhibition of 4.14% [at 17.5 µM]. For `O=C(O)CCc1nc2cc(Cl)ccc2n(Cc2ccccc2)c1=O`, the activity change, negative = inhibition was “inactive”. In the case of `Cc1ccc(S(=O)(=O)c2nc(NCCCn3ccnc3)sc2Cl)cc1`, the activity change, negative = inhibition is reported as “inactive”. In the case of `COc1cccc2sc(N(CCCN(C)C)C(=O)C(c3ccccc3)c3ccccc3)nc12`, the activity change, negative = inhibition is reported as “inactive”. `CC(=O)OCCC(C)C` was tested, and the activity change, negative = inhibition was “inactive”. With `CN(C)CCOCCOc1ccc(Cl)c2ccccc12` the activity change, negative = inhibition was “inactive”. For `COC(=O)CCc1ccccc1S(=O)(=O)N(CCC(=O)OC)Cc1ccccc1`, the activity change, negative = inhibition was “inactive”. `CC(C)C(NS(=O)(=O)c1ccc(-c2ccc(Br)cc2)cc1)C(=O)O` (centres undefined) was tested, and the activity change, negative = inhibition was “inactive”. In the case of `CCn1c2ccccc2c2cc(NC(=O)Nc3ccc([N+](=O)[O-])cc3C)ccc21`, the activity change, negative = inhibition is reported as “inactive”. With `COc1ccc(NC(=O)CSc2nnc(-c3ccccc3F)n2C2CC2)cc1S(N)(=O)=O` the activity change, negative = inhibition was “inactive”. For `Cc1cc(C(=O)COc2ccccc2[N+](=O)[O-])c(C)n1-c1cccc(S(=O)(=O)N2CCOCC2)c1`, the activity change, negative = inhibition was “inactive”. In the case of `Oc1ccc(-c2c(-c3ccccc3)nn3c(C(F)(F)F)cc(C(F)(F)F)nc23)cc1`, the activity change, negative = inhibition is reported as “inactive”. `CCCn1c(C)nc2c(NCCCCN(CC)CC)nc(C)nc21` was tested, and the activity change, negative = inhibition was “inactive”. `COc1ccc(C2=Nn3c(nnc3-c3ccccc3O)SC2)cc1` was tested, and the activity change, negative = inhibition was “inactive”. `O=C(Cc1coc2ccc3ccccc3c12)NCc1cccs1` was tested, and the activity change, negative = inhibition was “inactive”. In the case of `O=C(CSC(=S)N1CCCCC1)c1c(F)cccc1F`, the activity change, negative = inhibition is reported as “inactive”. `O=c1c([N+](=O)[O-])cccn1Cc1ccc(F)cc1Cl` was tested, and the activity change, negative = inhibition was “inactive”. In the case of `CCc1nnc(NC(=O)C2CC(=O)N(c3ccc4c(c3)OCCO4)C2)s1` (centres undefined), the activity change, negative = inhibition is reported as “inactive”. In the case of `CCOC(=O)N1CCN(C(=O)c2ccccc2N(Cc2ccccc2)S(=O)(=O)c2ccc(OC)cc2)CC1`, the activity change, negative = inhibition is reported as “inactive”. In the case of `O=S(O)S(=O)(=O)O`, the activity change, negative = inhibition is reported as “inactive”. For `COc1c(O)c2c(=O)cc(OC)c3c4c(OC)cc(=O)c5c(O)c(OC)c6c(c(c1C[C@@](C)(O)[C@H]6C(C)=O)c23)c54`, the activity change, negative = inhibition was “inactive”. `NC(=O)C1(C(N)=O)OC1c1ccc(Cl)cc1Cl` (centres undefined) was tested, and the activity change, negative = inhibition was “inactive”. With `C/C(=N/N1CCN(Cc2cccc3ccccc23)CC1)c1cccnc1` the activity change, negative = inhibition was “inactive”. In the case of `COc1ccc(N(C(=O)c2ccc(C)cc2)S(=O)(=O)c2cccs2)cc1`, the activity change, negative = inhibition is reported as “inactive”. `C[C@H]1CC[C@H](C(=O)O)N[C@@H]1c1ccc(C#Cc2ccccc2)cc1` showed an activity change, negative = inhibition of 7.47% [at 17.5 µM]. In the case of `COc1ccc(-c2cn3ccc(C)cc3n2)cc1`, the activity change, negative = inhibition is reported as “inactive”. With `CCN(CC)CCOCCOc1ccc(Cl)c2ccccc12` the activity change, negative = inhibition was “inactive”. In the case of `Cc1noc(C)c1-c1ccc2ncnc(NC(C)c3ccco3)c2c1` (centres undefined), the activity change, negative = inhibition is reported as “inactive”.
